# Screening data deposited in PubChem BioAssay by several laboratories.
# hiPSC survival = enhancers of single-cell hiPSC survival, primary screen, ATPlite luminescence; 100% = ROCK inhibitor wells, 0% = DMSO; AID 602274, 2012; survival enhancement, % at 20 µM; actives 0.044% (n = 360,000); in the data active means survival enhancement above about 18%;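 further: cells exposed to compounds for 16 hours before the ATP read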
# TWEAK-Fn14 inh = inhibitors of TWEAK-Fn14 signaling, primary screen, luciferase reporter cells, uHTS | inhibition, % at 10 µM | actives 2% (n = 360,000) | TWEAK-stimulated Fn14 reporter cells, luciferase luminescence, 8 h; in the data active means inhibition above about 50%
# LGR2 inh = inhibitors of bursicon-induced LGR2 CRE-luciferase signal, primary screen, cell-based, HEK293, CRE-luciferase reporter, bursicon stimulation. bursicon-stimulated, 4 h. AID 720647, 2013. inhibition, % at 9.99 µM. actives 0.35% (n = 380,000). Drosophila bursicon receptor LGR2 (rickets);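 active means drop in luminescence signal, shown as inhibition above about 50% in the replicate tests, limit read from the data, passing the limit was not always enough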;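 further: agonist challenge used bursicon conditioned medium at about half maximal strength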
# HIF-2a inh = HIF-2a reporter inhibitors, primary screen, luminescence, 786-0 RCC cells; 786-0 RCC cells HIF-2a reporter, luciferase luminescence, overnight; inhibition, % at 18.8 µM; actives 0.72% (n = 360,000); AID 624352, 2012;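 active means inhibition of the luminescence signal of 40% or more relative to plate controls, in a single-dose primary screen at 18.75 µM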
# CF NFkB inh = inhibitors of PAF-induced NF-kB signaling, primary screen, cell-based, GFP fluorescence, uHTS; KKLEB NF-kB-GFP reporter, GFP fluorescence overnight; AID 588850, 2011; actives 0.86% (n = 360,000); inhibition, % at 5 µM;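 active means at least 50% inhibition at 5 µM, scaled per plate between neutral and stimulator controls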;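 further: PAF is a Pseudomonas aeruginosa culture filtrate used as stimulus; plate controls were PAF-stimulated DMSO wells for no effect and unstimulated DMSO wells for full effect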
# KKLEB cytotox = cytotoxicity in KKLEB CF airway cells, primary screen, cytotoxicity control for CF NF-kB inhibitor project, cell-based, uHTS, fluorescence assay plates; KKLEB CF airway cells viability, ATPlite luminescence, overnight; hits give low values; cells stimulated with P. aeruginosa culture filtrate; activity change (cytotoxicity), % at 5 µM; actives 0.36% (n = 360,000);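 active means corrected activity change at or below -50% at 5 µM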
# Mdm2-MdmX confirm = retested Mdm2-MdmX interaction blockers, confirmation, cell-based, luminescence, single concentration, set 2; SaOS-2 split-luciferase Mdm2/MdmX complementation; shares compounds with HIF-2a inh; actives 99% (n = 740); inhibition, % at 8 µM; AID 504601, 2011;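 active means mean inhibition of the luminescence signal across two replicates at or above 26 percent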
# Target sequence (O15151 whole entry, looked up): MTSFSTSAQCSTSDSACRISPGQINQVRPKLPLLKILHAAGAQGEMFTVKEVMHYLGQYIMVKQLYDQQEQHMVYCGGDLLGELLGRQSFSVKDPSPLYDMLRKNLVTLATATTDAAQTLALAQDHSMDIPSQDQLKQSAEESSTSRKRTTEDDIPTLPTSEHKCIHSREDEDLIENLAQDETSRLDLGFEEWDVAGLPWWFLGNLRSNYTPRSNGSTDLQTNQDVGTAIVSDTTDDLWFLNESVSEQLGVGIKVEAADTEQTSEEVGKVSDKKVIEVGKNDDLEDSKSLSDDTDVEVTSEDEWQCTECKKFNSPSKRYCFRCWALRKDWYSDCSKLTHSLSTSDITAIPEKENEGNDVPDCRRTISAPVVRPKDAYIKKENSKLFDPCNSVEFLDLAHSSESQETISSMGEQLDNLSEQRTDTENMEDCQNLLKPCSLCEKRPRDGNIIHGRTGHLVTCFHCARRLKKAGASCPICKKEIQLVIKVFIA
# Target sequence (Q00987 whole entry, looked up): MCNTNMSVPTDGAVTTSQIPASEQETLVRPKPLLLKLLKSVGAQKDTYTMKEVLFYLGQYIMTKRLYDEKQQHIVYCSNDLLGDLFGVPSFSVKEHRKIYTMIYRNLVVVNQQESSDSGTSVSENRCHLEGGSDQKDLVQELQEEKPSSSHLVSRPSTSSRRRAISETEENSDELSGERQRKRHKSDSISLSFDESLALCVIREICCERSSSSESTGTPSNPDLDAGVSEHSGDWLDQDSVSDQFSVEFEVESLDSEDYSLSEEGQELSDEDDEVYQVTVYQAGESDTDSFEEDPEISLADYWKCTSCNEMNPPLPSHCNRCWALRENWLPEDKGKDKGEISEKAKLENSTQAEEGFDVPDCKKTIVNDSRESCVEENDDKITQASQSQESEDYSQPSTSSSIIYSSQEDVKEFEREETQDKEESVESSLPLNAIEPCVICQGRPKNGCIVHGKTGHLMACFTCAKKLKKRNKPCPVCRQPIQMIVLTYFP
# HIF-2a conf = HIF-2a reporter inhibitor retest, confirmation, luminescence, 786-0 RCC cells; actives 56% (n = 1,800); shares compounds with HIF-2a inh; inhibition, % at 18.8 µM; AID 651580, 2012; HIF-2a luciferase reporter luminescence, overnight;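 active means mean inhibition across four replicates of at least 40 percent at the single tested concentration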
# HIF-1a counter = HIF-1a luciferase reporter signal reduction – MiaPaCa-2 cells, single concentration, counter-screen for HIF-2a inhibitor project, confirmation; MiaPaCa-2 HIF-1a luciferase reporter, desferoxamine, overnight; actives 72% (n = 1,800); AID 651589, 2012; inhibition, % at 18.8 µM; shares compounds with HIF-2a inh;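 active means mean inhibition of the reporter signal across four replicates at the single tested dose of 50% or more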
# * = called active by the depositor; / = no result given. The list is not random: actives were taken first. Their share in the collection is about 2.3%.
SMILES,hiPSC survival,TWEAK-Fn14 inh,LGR2 inh,HIF-2a inh,CF NFkB inh,KKLEB cytotox,HIF-2a conf,HIF-1a counter,others
O=C(Nc1nc2ccc(S(=O)(=O)N3CCCC3)cc2s1)c1ccccn1,-1.1,-9.9,-51.9,-96.5,-5.5,19.6,/,/,
CCSc1nc(-c2ccccc2)nc(C(Cl)Cl)n1,-4.4,40.9,22.6,70.9*,14.0,-14.9,61.2*,105.0*,
Cc1noc(C)c1NC(=O)N(C)C[C@@H]1Oc2ncc(C3=CCCCC3)cc2C(=O)N([C@@H](C)CO)C[C@@H]1C,/,/,-3.2,/,/,/,/,/,
COc1ccc(N(C(=O)c2snc(C(N)=O)c2N)C(C(=O)NC2CCCC2)c2cccs2)cc1OC (stereo not drawn),0.3,9.7,-11.6,2.7,11.7,1.2,/,/,
CCOc1ccc2nc(Cl)c(C3CC(c4ccco4)=NN3S(C)(=O)=O)cc2c1 (stereo not drawn),-0.1,-16.0,11.2,44.8*,1.1,-9.1,-3.2,35.3,
O=C(Cc1ccccn1)N1CC(=O)N2[C@H](CO)[C@H](c3ccc(C#CC4CCCC4)cc3)[C@H]2C1,/,/,9.3,/,/,/,/,/,
CCc1ccc(-c2cc3c(=O)n(CC(=O)NCCCN4CCC(Cc5ccccc5)CC4)nc(C)n3n2)cc1,-0.5,-30.9,8.6,-47.9,31.9,-10.4,/,/,Mdm2-MdmX confirm=103.2*
Cc1ccc(S(=O)(=O)C(NC(=O)c2ccccc2)=C(Cl)Cl)cc1,-3.5,64.7*,/,41.4*,6.8,-6.5,12.8,82.2*,
C[C@@H]1CN([C@H](C)CO)C(=O)c2cccc(NS(C)(=O)=O)c2O[C@H]1CN(C)C,/,/,4.1,/,/,/,/,/,
Cc1ccccc1S(=O)(=O)NCC[C@@H]1CC[C@H](NC(=O)C2CCCCC2)[C@H](CO)O1,/,/,-9.4,/,/,/,/,/,
COc1ccc(S(=O)(=O)N(C)C[C@@H]2OCCCC[C@H](C)Oc3ccc(NC(=O)Nc4ccccc4)cc3C(=O)N([C@@H](C)CO)C[C@@H]2C)cc1,/,/,-1.8,/,/,/,/,/,
CCC(C)(C)c1ccc(OCCCC[n+]2ccccc2)c(C(C)(C)CC)c1,-4.0,78.9*,19.2,25.1,62.5*,-50.4*,/,/,Mdm2-MdmX confirm=103.0*
C[C@@H]1CCCCO[C@H](CN(C)C(=O)Nc2ccccc2)[C@@H](C)CN([C@H](C)CO)C(=O)c2cc(NC(=O)c3ccccc3)ccc2O1,/,/,8.2,/,/,/,/,/,
C[C@@H](O)C#Cc1ccc2c(c1)O[C@H](CN(C)CC1CC1)[C@@H](C)CN([C@@H](C)CO)S2(=O)=O,/,/,2.9,/,/,/,/,/,
CCC(=O)N(C)C[C@@H]1Oc2cc(C#Cc3ccncc3)ccc2S(=O)(=O)N([C@H](C)CO)C[C@H]1C,/,/,13.6,/,/,/,/,/,
Cc1cc(C2(c3ccc(O)c(C)c3)C(=O)Nc3ccccc32)ccc1O,-3.4,9.2,/,44.9*,-0.2,4.3,22.4,69.3*,
COc1ccc(-n2nnnc2S(=O)(=O)CC(=O)N2CCCCC2)cc1,-3.1,96.5*,98.9*,90.4*,82.7*,-53.6*,17.5,-4.7,
CCOc1cc(CNc2ccc3c(c2)OCCO3)cc(Br)c1OC,-0.9,94.2*,/,45.0*,40.7,-35.7,67.5*,98.0*,
C[C@@H]1CN([C@H](C)CO)C(=O)c2cc(N(C)C)ccc2O[C@@H](C)CCCCO[C@H]1CN(C)C(=O)Nc1ccccc1,/,/,3.7,/,/,/,/,/,
COc1cc(/C=C/c2cc(C(F)(F)F)[nH]c(=O)n2)cc(OC)c1OC,-1.6,47.1,-1.3,40.0*,-2.2,24.5,26.4,-3.1,
CCCNC(=O)N1C[C@H](C)[C@H](OC)CN(C)C(=O)c2ccc(NS(=O)(=O)CC(F)(F)F)cc2OC[C@H]1C,/,/,2.1,/,/,/,/,/,
Cc1ccc(S(=O)(=O)/C(=C/Cl)NC(=O)c2ccccc2)cc1,-0.9,76.8*,40.4,41.4*,49.1,-26.1,8.0,67.5*,
Cc1ccc(S(=O)(=O)N(C)C[C@H]2Oc3ccc(NS(=O)(=O)c4ccccc4)cc3CC(=O)N([C@H](C)CO)C[C@H]2C)cc1,/,/,-1.5,/,/,/,/,/,
CCCC(=O)NC(c1ccc(C)cc1)c1ccc2cccnc2c1O (stereo not drawn),-0.2,-4.6,/,11.3,-2.9,7.1,/,/,Mdm2-MdmX confirm=89.2*
COc1ccc(C(C#N)=C2C=CC(=NO)C=C2)cc1,-0.4,39.7,-9.9,-40.2,26.3,-2.4,/,/,
SMILES,hiPSC survival,TWEAK-Fn14 inh,LGR2 inh,HIF-2a inh,CF NFkB inh,KKLEB cytotox,HIF-2a conf,HIF-1a counter,others
COc1ccc(OC)c2sc(N(CCCN(C)C)C(=O)CCS(=O)(=O)c3ccccc3)nc12,-0.4,52.9*,25.0,45.0*,85.8*,-29.9,37.2,59.9*,
CC(C)C(=O)NC(c1cccc([N+](=O)[O-])c1)c1ccc2cccnc2c1O (stereo not drawn),-0.4,4.5,11.1,20.4,8.3,-9.0,/,/,Mdm2-MdmX confirm=88.0*
C[C@@H]1CN([C@H](C)CO)C(=O)c2cc(NS(=O)(=O)c3cccs3)ccc2O[C@@H](C)CCCCO[C@@H]1CN(C)C(=O)C1CCCCC1,/,/,-6.3,/,/,/,/,/,
COc1ccc(C)cc1S(=O)(=O)N1CCN(C(=O)c2ncoc2-c2ccc(F)cc2)CC1,0.4,-15.4,5.5,20.0,-8.1,6.1,/,/,
COc1cc(C(=O)/C=C/c2cccnc2)c([N+](=O)[O-])cc1OC,-1.5,35.8,63.7*,89.5*,45.9,-12.2,73.3*,96.3*,
O=C(C[C@@H]1C[C@H]2c3cc(NC(=O)C4CCC4)ccc3O[C@H]2[C@@H](CO)O1)NC1CCCCC1,/,/,13.7,/,/,/,/,/,
COc1ccc(/C=C2\SC(=O)N(CCCC(=O)Nc3cc(Cl)ccc3C(=O)O)C2=O)cc1,0.6,104.0*,30.2,89.5*,-4.3,-2.1,98.2*,99.3*,
COc1ccc(S(=O)(=O)N[C@@H]2CC[C@@H](CC(=O)NCCc3ccccc3)O[C@H]2CO)cc1,/,/,13.0,/,/,/,/,/,
Cc1cccc(OCc2n(CC(=O)OC3CC(C)CCC3C(C)C)c3ccccc3[n+]2C)c1 (stereo not drawn),-5.1,74.5*,/,95.8*,68.7*,-56.6*,27.4,106.3*,Mdm2-MdmX confirm=102.5*
CC(C)c1ccc(C(O)Cc2nc3ccccc3n2C)cc1 (stereo not drawn),0.2,31.2,-47.0,-163.3,-5.7,6.7,/,/,
COc1ccc(Cn2nnnc2C(c2cc3cccc(C)c3[nH]c2=O)N2CCN(C)CC2)cc1 (stereo not drawn),-0.3,12.6,21.6,41.1*,-23.5,-5.2,-3.2,9.9,
COc1cccc(Nc2nc(C(N)c3ccccc3Cl)cs2)n1 (stereo not drawn),-0.6,15.5,21.2,8.8,27.7,-28.4,/,/,
